High-throughput results (PubChem BioAssay)
Ecoli WT expand – growth inhibitors of wild-type E. coli, primary screen, strain BW25113, expanded library, OD600. OD600 absorbance. growth inhibition, % at 100 µM. hit rate 0.15% among 98,000;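 active = growth inhibition above about 50% at one test dose, limit read from the data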;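 also: growth measured after 20 h incubation at 37 °C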
CD11b adhes inh – inhibitors of CD11b/CD18 adhesion to fibrinogen, primary screen, K562 cells, luminescence | ATPlite luminescence; Mn2+ added to activate the integrin | inhibition, % at 10 µM | hit rate 0.54% among 93,000 | Integrin beta-2 (Homo sapiens) + Integrin alpha-M (Homo sapiens), P05107+P11215 | AID 1497, 2009;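 active = primary inhibition of 50% or more at 10 µM, then 40% or more on retest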
Cav3 T inh – Cav3.2 calcium influx blockers – cell-based, Fluo-4 calcium fluorescence, FDSS, MLSMR library, primary screen; Voltage-dependent T-type calcium channel subunit alpha-1H (Homo sapiens), O95180; Cav3.2-expressing cells; hits give low values; hit rate 4% among 100,000; B-score at 10 µM;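 active = single-dose well whose peak fluorescence ratio is a statistical outlier from its plate by either plate-standardised score or position-corrected B-score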
Target sequence (O95180 whole entry, looked up): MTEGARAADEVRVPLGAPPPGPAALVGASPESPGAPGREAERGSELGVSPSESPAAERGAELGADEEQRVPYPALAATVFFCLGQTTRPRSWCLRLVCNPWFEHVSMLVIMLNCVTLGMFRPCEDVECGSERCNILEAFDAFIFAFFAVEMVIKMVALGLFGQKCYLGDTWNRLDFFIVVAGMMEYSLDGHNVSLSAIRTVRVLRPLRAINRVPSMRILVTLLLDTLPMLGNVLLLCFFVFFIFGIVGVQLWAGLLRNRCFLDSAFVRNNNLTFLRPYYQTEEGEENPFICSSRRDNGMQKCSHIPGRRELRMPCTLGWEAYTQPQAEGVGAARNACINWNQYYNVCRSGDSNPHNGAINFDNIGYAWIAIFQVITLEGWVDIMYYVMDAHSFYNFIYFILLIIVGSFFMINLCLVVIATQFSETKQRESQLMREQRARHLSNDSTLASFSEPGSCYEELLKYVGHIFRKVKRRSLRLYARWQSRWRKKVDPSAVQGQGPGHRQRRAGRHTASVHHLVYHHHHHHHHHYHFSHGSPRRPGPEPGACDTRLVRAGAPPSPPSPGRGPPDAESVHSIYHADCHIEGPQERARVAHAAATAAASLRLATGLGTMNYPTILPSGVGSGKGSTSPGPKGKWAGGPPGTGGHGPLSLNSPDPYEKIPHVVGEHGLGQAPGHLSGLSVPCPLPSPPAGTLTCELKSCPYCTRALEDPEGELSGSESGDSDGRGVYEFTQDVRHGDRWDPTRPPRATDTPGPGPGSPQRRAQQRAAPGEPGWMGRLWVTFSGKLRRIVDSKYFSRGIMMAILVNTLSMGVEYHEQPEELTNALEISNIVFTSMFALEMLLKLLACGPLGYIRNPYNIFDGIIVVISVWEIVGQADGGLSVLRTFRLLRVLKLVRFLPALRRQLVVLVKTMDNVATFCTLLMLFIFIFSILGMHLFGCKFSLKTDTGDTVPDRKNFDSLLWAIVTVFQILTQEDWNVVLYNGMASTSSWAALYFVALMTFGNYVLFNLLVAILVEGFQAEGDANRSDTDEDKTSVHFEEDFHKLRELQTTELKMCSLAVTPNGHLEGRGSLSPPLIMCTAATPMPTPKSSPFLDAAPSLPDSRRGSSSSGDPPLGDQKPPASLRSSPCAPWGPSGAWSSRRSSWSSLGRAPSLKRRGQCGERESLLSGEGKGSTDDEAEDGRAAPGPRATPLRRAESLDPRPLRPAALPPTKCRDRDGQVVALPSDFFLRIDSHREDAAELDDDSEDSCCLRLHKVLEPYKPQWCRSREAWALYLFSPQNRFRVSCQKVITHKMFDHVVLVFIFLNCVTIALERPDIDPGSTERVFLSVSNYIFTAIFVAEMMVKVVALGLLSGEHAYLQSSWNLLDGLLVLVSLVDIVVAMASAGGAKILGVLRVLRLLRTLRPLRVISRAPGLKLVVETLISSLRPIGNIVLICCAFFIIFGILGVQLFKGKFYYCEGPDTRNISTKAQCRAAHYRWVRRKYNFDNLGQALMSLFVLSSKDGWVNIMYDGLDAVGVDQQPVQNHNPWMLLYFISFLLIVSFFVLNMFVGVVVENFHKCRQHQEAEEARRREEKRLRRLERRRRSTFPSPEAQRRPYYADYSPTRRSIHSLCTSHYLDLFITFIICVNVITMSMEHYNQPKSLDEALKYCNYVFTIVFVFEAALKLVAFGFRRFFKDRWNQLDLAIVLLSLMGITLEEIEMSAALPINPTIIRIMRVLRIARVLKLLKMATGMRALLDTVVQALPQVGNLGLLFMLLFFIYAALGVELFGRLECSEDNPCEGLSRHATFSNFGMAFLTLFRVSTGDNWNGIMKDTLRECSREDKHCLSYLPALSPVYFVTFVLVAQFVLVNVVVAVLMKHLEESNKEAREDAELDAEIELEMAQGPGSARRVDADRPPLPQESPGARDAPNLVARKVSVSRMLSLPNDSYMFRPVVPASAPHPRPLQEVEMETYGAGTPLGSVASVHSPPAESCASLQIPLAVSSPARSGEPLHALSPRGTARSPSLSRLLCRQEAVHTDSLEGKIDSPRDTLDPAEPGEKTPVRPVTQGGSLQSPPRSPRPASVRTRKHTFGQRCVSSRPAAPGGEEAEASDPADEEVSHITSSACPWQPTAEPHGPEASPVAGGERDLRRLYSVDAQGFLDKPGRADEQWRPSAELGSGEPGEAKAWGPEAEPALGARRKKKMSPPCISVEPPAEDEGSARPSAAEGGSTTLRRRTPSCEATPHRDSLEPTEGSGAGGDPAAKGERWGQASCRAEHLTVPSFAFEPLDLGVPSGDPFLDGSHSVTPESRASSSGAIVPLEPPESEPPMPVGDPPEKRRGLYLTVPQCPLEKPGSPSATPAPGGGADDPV
Mac1 fbg enh – enhancers of CD11b/CD18 adhesion to fibrinogen, primary screen, K562 cells, luminescence; activation, % at 10 µM; AID 1499, 2009; ATPlite luminescence; hit rate 0.07% among 93,000;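 active = 10 µM primary screen giving 50% or more activity, confirmed by 40% or more on retest at that dose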
The depositor's hits bear a star; nt = no result shown. Only a selection was taken, and hits are over-represented in it overall.

SMILES	Ecoli WT expand	CD11b adhes inh	Cav3 T inh	Mac1 fbg enh
CCCCCCCCNC(C)C(O)c1ccc(SC(C)C)cc1 (centres undefined)	nt	nt	-4.45*	nt
CNC(=O)COC(=O)/C=C/c1c(C)nn(-c2ccccc2)c1C	nt	-8.5	nt	2.8
Cc1ccc(C2NNC(=O)C2NC(=O)c2ccccc2)cc1 (centres undefined)	9.0	-0.6	0.312	1.3
COc1ccc(OC)c(NC(=O)C(=O)NNC(=O)c2cccs2)c1	nt	7.3	nt	1.1
COC(=O)c1sc(NC(=O)c2ccc(Cn3cc(Cl)cn3)o2)c(C#N)c1C	-4.0	75.1	-3.73*	-7.7
COc1ccc(C2C(C(=O)Nc3ccccc3)=C(C)N=C3SCC(=O)N32)cc1 (centres undefined)	nt	nt	-9.93*	nt
COc1cccc(C(=O)N(Cc2nc(-c3ccc(C)cc3)no2)C(C)C)c1	2.0	-33.6	-0.128	1.8
O=C(CSCc1nc2ccccc2[nH]1)N1CCN(c2ccc(F)cc2)CC1	1.0	7.1	0.137	3.9
O=C(CCc1nc2ccccc2[nH]c1=O)OCC(=O)c1cccc2ccccc12	-3.0	-28.5	-0.339	-2.5
C=CCNC(=S)NNC(=O)c1ccc(OCCCC)cc1	nt	nt	0.145	nt
CCCc1cc(=O)oc2c3c(c4c(c12)OC(C)(C)C=C4)OC(C)C(C)C3O (centres undefined)	nt	nt	-6.76*	nt
CC(C)C(=O)N1CCN(c2c(Cl)cccc2[N+](=O)[O-])CC1	5.0	4.2	-1.31	-2.4
C=CCOc1ccc(Br)cc1/C=N/O	20.0	2.3	-3.89*	-1.4
Cc1ccc(S(=O)(=O)N2CCCN(S(=O)(=O)c3ccc4ccccc4c3)CC2)cc1	nt	nt	-0.542	nt
Cc1nc2ccccc2c2oc(C(=O)NCC3COc4ccccc4O3)cc12 (centres undefined)	-5.0	73.3	-5.33*	-1.1
O=C(Nc1ccc(S(=O)(=O)N2CCCC2)cc1)C1COc2ccccc2O1 (centres undefined)	-2.0	nt	-1.24	nt
O=C(CN1C(=O)C2C3C=CC(C3)C2C1=O)Nc1nc(SCc2ccc(Cl)cc2)n[nH]1 (centres undefined)	11.0	-0.2	-8.29*	1.1
O=C(NCc1ccc(OC(F)(F)F)cc1)C1CC(c2cccc(F)c2)=NO1 (centres undefined)	nt	nt	-3.15*	nt
CC(=O)c1c(N2CCCCC2)nc(=S)n(Cc2ccccc2)c1C	6.0	52.5*	-0.0857	2.2
CCN(CC)c1ccc2cc(C(N)=O)c(=O)oc2c1	nt	nt	-1.65	nt
C/C(=N\NC(=S)NC(C)C)c1ccc(-n2ccnc2)cc1	-4.0	-9.1	1.23	-2.9
Cc1cc(C)c(NC(=O)/C(=C/c2ccco2)c2ccccc2)c(C)c1	0.0	-6.8	-2.74	4.9
COc1ccc(-c2nnc(N3CCCCC3)c3ccccc23)cc1	-2.0	nt	-4.56*	nt
CNC(=S)SCCOc1ccccc1C	nt	0.8	nt	0.5
O=C(Cn1c(=O)c2c(ncn2C2CCCC2)n(Cc2ccccc2)c1=O)N1CCc2ccccc21	-18.0	-10.9	-4.45*	4.1
SMILES	Ecoli WT expand	CD11b adhes inh	Cav3 T inh	Mac1 fbg enh
CNC(=O)c1sc(SC)cc1-c1ccc(Cl)cc1	-5.0	nt	-0.47	nt
Cc1cccc(C(=O)NNC(=O)C2CCCO2)c1 (centres undefined)	-5.0	nt	0.0784	nt
CCOC(=O)CN1C(=O)C(O)(CC(=O)c2ccc3c(c2)CCCC3)c2ccccc21 (centres undefined)	nt	nt	-7.26*	nt
COc1ccccc1NC(=O)N(Cc1ccco1)Cc1cc2ccc(C)c(C)c2[nH]c1=O	-11.0	15.5	-6.71*	0.4
Cc1ccc(C)c(C(=O)N(Cc2nc(-c3ccc(Cl)cc3)no2)C(C)C)c1	-23.0	41.4	nt	-1.6
CCOC(=O)N1CCN(CC(=O)Nc2ccc(Oc3ccccc3)cc2)CC1	2.0	5.2	-0.0662	-1.8
O=C(c1cnn2c(C(F)(F)F)cc(-c3cccs3)nc12)N1CCN(C(c2ccccc2)c2ccccc2)CC1	nt	nt	-4.22*	nt
CCCCCCn1c(COc2ccccc2F)nnc1SCC(=O)N1c2ccccc2NC(=O)C1(C)C	-7.0	21.9	-5.92*	-3.1
O=C(Nc1cccc(F)c1)C1CCN(C(=O)c2ccc(Br)cc2)CC1	-1.0	1.6	-4.34*	-5.1
CCCC1=C(C(=O)OCC)C(c2c(C)nn(-c3ccccc3)c2Cl)C(C#N)=C(N)O1 (centres undefined)	8.0	15.9	-5.03*	1.5
CCOC(=O)Cn1nnnc1C(CC)N(Cc1cccs1)Cc1cc2ccc(OC)cc2[nH]c1=O (centres undefined)	-16.0	9.0	-3.7*	-3.3
C/C=C(/C)C(=O)OC1c2c(ccc3ccc(=O)oc23)OC(C)(C)C1OC(=O)/C(C)=C\C (centres undefined)	nt	nt	-5.09*	nt
